{
  "source": "ChEMBL document CHEMBL3988442",
  "about": "“University of Dundee, Small-Polar-MMV Screening Library” (2021)",
  "note": "Hit rate of the full screen: of about 48,000 compounds, about 13,000 (27%) showed an effect of 50% or more. Some of the results follow.",
  "data": [
    {"test_system": "Wolbachia pipientis", "assay": "Anti-Wolbachia Cell-Based Screen", "format": "functional", "parameters": "scale not given: in the data most compounds retested in dose-response had high values", "details": "5 µM", "units": {"Percent Effect": "%"}, "values": [
      {"smiles": "CC(C)(C)n1c(NC(=O)CNC(=O)NC2CC2)nc2ccccc21", "Percent Effect": -6.693},
      {"smiles": "O=C(NC[C@H]1C[C@@H]2CN(C(=O)c3ccco3)C[C@@H]2O1)c1ccsc1", "Percent Effect": 124.8},
      {"smiles": "Cc1nc(C)c(-c2ccn(CC(=O)Nc3cnn(C)n3)n2)s1", "Percent Effect": -4.351},
      {"smiles": "CCOc1cc(F)ccc1NS(=O)(=O)c1cc(C)c(C(=O)O)s1", "Percent Effect": 9.69},
      {"smiles": "O=C(NCCCN1CCN(c2ncccn2)CC1)NCC1CCCO1", "note": "(stereo not given)", "Percent Effect": 8.99},
      {"smiles": "O=C(c1cc[nH]n1)N1CCOCC2(C1)CN(c1ccccc1)C(=O)CO2", "note": "(stereo not given)", "Percent Effect": 99},
      {"smiles": "Cc1noc(CN2CCC(c3ccnn3CCO)CC2)n1", "Percent Effect": -5.622},
      {"smiles": "Cc1nnc(NC(=O)NCc2ccc(OC(C)C)nc2)s1", "Percent Effect": 85.37},
      {"smiles": "CCc1nccc(CN2CCCC(CNC(=O)c3occc3C)C2)n1", "note": "(stereo not given)", "Percent Effect": 4.372},
      {"smiles": "CC1=Nc2c(c(=O)[nH]n2C(C)C)C(c2ccc(F)c(F)c2)S1", "note": "(stereo not given)", "Percent Effect": 0.5897},
      {"smiles": "O=C1CC(NCc2ccc(OC(F)F)cc2)CN1Cc1cccc(F)c1", "note": "(stereo not given)", "Percent Effect": 2.286},
      {"smiles": "O=S(=O)(C1CC1)N1CCc2ncnc(-c3ccsc3)c2CC1", "Percent Effect": -15.04},
      {"smiles": "CCn1nc(C)c(CN2CCC(c3ccn[nH]3)C2)c1C", "note": "(stereo not given)", "Percent Effect": 102.4},
      {"smiles": "O=C(C1CCC1)N1CCC2(CCN(Cc3cccc(F)c3)CC2)CC1.O=C(O)C(F)(F)F", "Percent Effect": 18.44},
      {"smiles": "Cl.NC1CCN(C(=O)c2c(F)cccc2Br)CC1", "Percent Effect": 2.266},
      {"smiles": "Cc1cc(N2CCCC2c2cnccn2)ncn1", "note": "(stereo not given)", "Percent Effect": -8.281},
      {"smiles": "COc1c(CNCc2ccc(CN(C)C)cc2)c(C)nn1C", "Percent Effect": 4.116},
      {"smiles": "CC(C)c1cc(NCC(O)c2ccc(F)cc2)n2nccc2n1", "note": "(stereo not given)", "Percent Effect": -15.19},
      {"smiles": "NS(=O)(=O)CCNC(=O)c1cc(Br)c2c(c1)OCCO2", "Percent Effect": 3.55},
      {"smiles": "Cc1nc(CNC2CC(=O)N(CCc3cccc(Cl)c3)C2)c[nH]1", "note": "(stereo not given)", "Percent Effect": 91.72},
      {"smiles": "Cc1cc(N(C)Cc2ncc[nH]2)nc(-c2ccccc2)n1", "Percent Effect": 4.008},
      {"smiles": "O=C1NCC2(CCCN(Cc3ccccc3OCCO)C2)O1", "note": "(stereo not given)", "Percent Effect": -12.98},
      {"smiles": "CCN1CCN(c2ccc(F)cc2C(C)NCc2ccnn2C)CC1", "note": "(stereo not given)", "Percent Effect": -1.019},
      {"smiles": "COCc1nc(CNC2CCN(C(C)C)CC2)no1", "Percent Effect": -1.626},
      {"smiles": "Cc1c(F)cccc1S(=O)(=O)N(C)CC(C)O", "note": "(stereo not given)", "Percent Effect": 10.31},
      {"smiles": "CC(C)n1c(C2CCCN(CC(=O)NC(N)=O)C2)nc2ccccc21", "note": "(stereo not given)", "Percent Effect": -22.16},
      {"smiles": "Cc1ccccc1CN(Cc1ccc(S(C)(=O)=O)cc1)CC(C)C", "Percent Effect": 34.24},
      {"smiles": "O=C1CO[C@H]2CN(S(=O)(=O)c3ccccc3)C[C@H]2N1c1ccccc1", "Percent Effect": -3.468},
      {"smiles": "COCCc1noc(-c2cn(Cc3ccc(OC)cc3)nn2)n1", "Percent Effect": 3.926},
      {"smiles": "Cc1ccc(C)c(CS(=O)(=O)Cc2ccn(C)c(=O)c2)c1", "Percent Effect": 17.59},
      {"smiles": "CCc1c(C)nc(C)nc1N1CCC(NCCSc2nnnn2C)CC1", "Percent Effect": 11.48},
      {"smiles": "O=C(c1cccnc1)N1CCOC(CCCc2ccccc2)C1", "note": "(stereo not given)", "Percent Effect": 4.666},
      {"smiles": "CC1c2ncc(Cn3cncn3)n2CCN1C(=O)Cc1cccs1", "note": "(stereo not given)", "Percent Effect": -8.694},
      {"smiles": "CN(Cc1ccc2c(c1)OCO2)Cc1nc(-c2ccco2)no1", "Percent Effect": 2.905},
      {"smiles": "C[C@@H]1CN(S(=O)(=O)c2ccc(F)cc2Cl)C[C@]1(C)O", "Percent Effect": 2.252},
      {"smiles": "O=C(Nc1ccccc1F)N1CCN(Cc2noc(C3CC3)n2)CC1", "Percent Effect": 0.2085},
      {"smiles": "Cc1noc(C(C)C)c1C(=O)NCc1cccnc1", "Percent Effect": 107.3},
      {"smiles": "c1cc(CNCC2Cn3nncc3CO2)ccn1", "note": "(stereo not given)", "Percent Effect": 7.838},
      {"smiles": "O=C(NCc1cccnc1)[C@@H]1CC[C@@H]2[C@@H](CCN2c2ncccn2)O1.O=C(O)C(F)(F)F.O=C(O)C(F)(F)F", "Percent Effect": 3.562},
      {"smiles": "O=C(NC1CCC1)[C@@H]1CCO[C@@H]2CCN(C3CCCC3)C[C@@H]21.O=C(O)C(F)(F)F", "Percent Effect": -2.811},
      {"smiles": "CC(C)c1nccn1CCC(=O)N1CCCCC1c1ccn[nH]1", "note": "(stereo not given)", "Percent Effect": 89.39},
      {"smiles": "Cc1nc(C)n(CC2CCCCN2CC(=O)N(C)Cc2ccco2)n1", "note": "(stereo not given)", "Percent Effect": -3.611},
      {"smiles": "CSC(C)C(=O)N1CCN(CCO)CC1", "note": "(stereo not given)", "Percent Effect": -9.9},
      {"smiles": "CNS(=O)(=O)c1ccc(CNC(=O)Nc2ccccn2)s1", "Percent Effect": -5.463},
      {"smiles": "CCCNC(=O)c1cc2c(s1)CCN2C(=O)c1ccccc1", "Percent Effect": 88.89},
      {"smiles": "CC(C)OCCS(=O)(=O)c1ccccc1C#N", "Percent Effect": -1.71},
      {"smiles": "CS(=O)(=O)N1CCCC(c2nc(-c3ccccc3)c[nH]2)C1", "note": "(stereo not given)", "Percent Effect": -2.942},
      {"smiles": "CN1CC(=O)N(c2cccnc2)CC12CCN(C(=O)c1cccn1C)C2.O=C(O)C(F)(F)F.O=C(O)C(F)(F)F", "note": "(stereo not given)", "Percent Effect": 108.5},
      {"smiles": "CC(=O)N1CCC(c2cccc(Oc3ccccc3)n2)CC1", "Percent Effect": 144.2},
      {"smiles": "CCc1nc(CN2CCCC(NCc3nnc(C4CC4)o3)C2)no1", "note": "(stereo not given)", "Percent Effect": 5.014},
      {"smiles": "O=c1ccc(-n2cccn2)nn1CCNS(=O)(=O)c1ccc(F)c(Cl)c1", "Percent Effect": 8.551},
      {"smiles": "O=C1NC2(Cc3ccccc31)CN(CC1CCCC1)C2", "Percent Effect": 92.98},
      {"smiles": "CC1CCCN(Cc2c(C3CC3)[nH]c3ncccc23)C1", "note": "(stereo not given)", "Percent Effect": 97.08},
      {"smiles": "O=C(O)c1ccccc1C1CCN(C2CCN(c3ccccc3)CC2)C1", "note": "(stereo not given)", "Percent Effect": 1.292},
      {"smiles": "CC(c1nc(C2CC2)no1)N(C)Cc1cccc(F)c1", "note": "(stereo not given)", "Percent Effect": 12.3},
      {"smiles": "CC(=O)Nc1nc(C(=O)NC(C)c2ccncc2)cs1", "note": "(stereo not given)", "Percent Effect": -2.068},
      {"smiles": "CN(Cc1nnc(C2CC2)o1)C1CCN(CCCc2cnn(C)c2)C1", "note": "(stereo not given)", "Percent Effect": 3.532},
      {"smiles": "Cc1cc(NC2CCN(c3ccc(F)cc3)CC2)n2nc(C)cc2n1", "Percent Effect": -5.138},
      {"smiles": "Cc1ccc2cc(CNCCCO)c(=O)[nH]c2c1", "Percent Effect": -12.61},
      {"smiles": "Cc1cnn(CC2CCCN2Cc2cc(=O)n3ccccc3n2)c1", "note": "(stereo not given)", "Percent Effect": 2.976},
      {"smiles": "O=c1n(Cc2cccc(C(F)(F)F)c2)nc2ncccn12", "Percent Effect": 134.4},
      {"smiles": "CC(C)C(NC(=O)Cn1nc2c(cc1=O)CCCC2)C(=O)O", "note": "(stereo not given)", "Percent Effect": 113},
      {"smiles": "COCCN1CCCn2cnc(CNC3CCCC3)c2C1.Cl.Cl", "Percent Effect": -22.39},
      {"smiles": "Cc1nc(NC(=O)C2(C)CN(C)CCO2)sc1C.Cl", "note": "(stereo not given)", "Percent Effect": 123.3},
      {"smiles": "Cc1cccc(CN2C[C@@H]3CCCO[C@@H]3[C@H](Nc3ccccn3)C2)n1", "Percent Effect": 113.7}
    ]}
  ]
}
